Measured values published in PubChem BioAssay (Tox21).
Records with an inconclusive call do not appear. Where a call stands in place of a potency, no number is given. Calls of active or inactive are those of the source. Calls follow the shape of the dose curve; as a rule, active = well fitted activation curve with a large enough effect in the signal ratio in the repeat runs (not every such curve was filed as active); inconclusive = weak or mixed curves; inactive = flat fitted curve, though single readings scatter; the % refers to the signal ratio.

Test: p53 small molecule agonists, cell-based qHTS assay (AID 1963582)
Conditions: HCT-116 p53RE-bla reporter, beta-lactamase FRET ratio, 16 h; series mostly up to 66 µM
Excerpt: National Center for Advancing Translational Sciences [NCATS]
Division of Preclinical Innovation [DPI]
U.S. Environmental Protection Agency [EPA]
National Institutes of Environmental Health Sciences [NIEHS]
National Toxicology Program [NTP]
U.S. Food and Drug Administration [FDA]
p53, a tumor suppressor protein, is activated following cellular insult, including DNA damage and other cellular stresses. The activation of p53 regulates cell fate by inducing DNA repair, cell cycle arrest, apoptosis, or cellular senescence. The activation of p53, therefore, is a good indicator of DNA damage and other cellular stresses. […] The activation of the reporter gene under culture conditions can be detected by fluorescence intensity. This cell line was used to screen the Tox21 10K compound library in a 1536-well plate format and to identify agonists that activate the p53 signaling pathway.
Tox21 Assay Protocol Summary:
The p53RE-bla cells were dispensed at 4,000 cells/5 ul/well in 1536-well black wall/clear bottom plates using a Multidrop dispenser. After the assay plates were incubated at a 37 C/5% CO2 incubator for 5 hours, 23 nL of compounds dissolved in DMSO, positive controls or DMSO only was transferred to the assay plate by a pin tool. The plates were incubated at 37 C for 16 hours. After 1 uL of LiveBLAzerTM B/G FRET substrate was added using a Flying Reagent Dispenser, the plates were incubated at room temperature for 2 hours, and fluorescence intensity was measured by an Envision plate reader.

**Q.** Which Potency does the source give for Nc1nnc(-c2cccc(Cl)c2Cl)c(N)n1 here?
**A.** inactive

**Q.** For CCCOc1ccc(C(=O)OCCN(CC)CC)cc1N, which Potency is on record?
**A.** inactive

**Q.** With COc1ccc2nc(NC(=O)Nc3ccccc3)sc2c1 as the molecule, how does the Potency read?
**A.** inactive

**Q.** Which Potency does the source give for CCO[Si](OCC)(OCC)OCC here?
**A.** inactive

**Q.** For N[C@H]1CN(c2c(F)cc3c(=O)c(C(=O)O)cn(C4C[C@H]4F)c3c2Cl)CC12CC2 (stereo not given in full), which Potency is on record?
**A.** inactive

**Q.** With Cc1cc(CCCOc2c(C)cc(-c3noc(C(F)(F)F)n3)cc2C)on1 as the molecule, how does the Potency read?
**A.** inactive

**Q.** With CC(C)CCOC(=O)CC(C)C as the molecule, how does the Potency read?
**A.** inactive

**Q.** Which Potency does the source give for O=C(/C=C/c1ccc(O)c(O)c1)O[C@@H]1C[C@](O)(C(=O)O)C[C@@H](O)[C@H]1O here?
**A.** inactive

**Q.** Which Potency does the source give for CC(CC(C)(C)C)CC(C)(C)CC(C)(C)C (stereo not given) here?
**A.** inactive

**Q.** For Oc1ccc(Cl)c2cccnc12, which Potency is on record?
**A.** inactive

**Q.** For CC(=O)Nc1ccc(N)cc1, which Potency is on record?
**A.** inactive

**Q.** With CCOC(=O)c1c(N)sc2c1CCN(Cc1ccccc1)C2 as the molecule, how does the Potency read?
**A.** inactive

**Q.** Which Potency does the source give for Cl[Si](Cl)(c1ccccc1)c1ccccc1 here?
**A.** inactive

**Q.** With CC(C)COC(=O)COc1cc(Cl)c(Cl)cc1Cl as the molecule, how does the Potency read?
**A.** inactive

**Q.** Which Potency does the source give for C/C=C(\C)C(=O)OCCc1ccccc1 here?
**A.** inactive

**Q.** Which Potency does the source give for CN1CCC(=C2c3ccccc3CC(=O)c3sccc32)CC1 here?
**A.** inactive

**Q.** For c1cc2c3c(c1)ccc1cccc(c13)C2, which Potency is on record?
**A.** inactive

**Q.** With COc1ccc(OC)c(OC)c1 as the molecule, how does the Potency read?
**A.** inactive

**Q.** With C=CC(=O)OCCCCCCCCCC as the molecule, how does the Potency read?
**A.** inactive

**Q.** Which Potency does the source give for CNC(=O)c1cnn(-c2nc(N)c3ncn([C@@H]4O[C@H](CO)[C@@H](O)[C@H]4O)c3n2)c1 here?
**A.** inactive

**Q.** With COc1ccc(CN2CCN(C(c3ccc(F)cc3)c3ccc(F)cc3)CC2)c(OC)c1OC as the molecule, how does the Potency read?
**A.** inactive

**Q.** For CC12CCC(CC1=O)C2(C)C (stereo not given), which Potency is on record?
**A.** inactive

**Q.** For OCC(CBr)(CBr)CBr, which Potency is on record?
**A.** inactive

**Q.** For Cc1ccnc(NS(=O)(=O)c2ccc(N)cc2)n1, which Potency is on record?
**A.** inactive

**Q.** For CCCCCCCCC1CO1 (stereo not given), which Potency is on record?
**A.** inactive

**Q.** Which Potency does the source give for C[N+](C)(C)CC(O)CC(=O)[O-] (stereo not given) here?
**A.** inactive

**Q.** With C=CC(C)(O)CCCC(C)CCCC(C)CCCC(C)C (stereo not given) as the molecule, how does the Potency read?
**A.** inactive

**Q.** With CCCCOc1ccc(C(=O)CCN2CCCCC2)cc1 as the molecule, how does the Potency read?
**A.** inactive

**Q.** Which Potency does the source give for Cc1ccnc2ccccc12 here?
**A.** inactive

**Q.** For CCOC(=O)N1CCC(Nc2ccc(Cl)cc2N)CC1, which Potency is on record?
**A.** inactive

**Q.** Which Potency does the source give for O=C1CCCCO1 here?
**A.** inactive

**Q.** For CC(COc1ccccc1)NC(C)C(O)c1ccc(O)cc1 (stereo not given), which Potency is on record?
**A.** inactive

**Q.** Which Potency does the source give for CC(C)(C)NSc1nc2ccccc2s1 here?
**A.** inactive

**Q.** For CN1[C@@H]2CC[C@H]1CC(OC(=O)C(O)c1ccccc1)C2 (stereo not given in full), which Potency is on record?
**A.** inactive

**Q.** With COCCOC(=O)C1=C(C)NC(C)=C(C(=O)OC/C=C/c2ccccc2)C1c1cccc([N+](=O)[O-])c1 (stereo not given) as the molecule, how does the Potency read?
**A.** inactive

**Q.** With Cc1cc(S(=O)(=O)O)c(N)cc1Cl as the molecule, how does the Potency read?
**A.** inactive

**Q.** Which Potency does the source give for COC(C)(C)CCCC(C)CC=O (stereo not given) here?
**A.** inactive

**Q.** With CC(C)C(=O)Nc1cccc(C(F)(F)F)c1 as the molecule, how does the Potency read?
**A.** inactive

**Q.** With CCCCCCCCCC=O as the molecule, how does the Potency read?
**A.** inactive

**Q.** With CC1(C)S[C@@H]2[C@H](N=CN3CCCCCC3)C(=O)N2[C@H]1C(=O)O as the molecule, how does the Potency read?
**A.** inactive
